In PMC4336329 (PLoS ONE, 2015):
Screen size: about 310,000 compounds; about 14,000 (4.5%) showed an effect of 50% or more. Effects have a minus sign here. This excerpt belongs to a sample that is enriched for strong results.

Target: human ether-à-go-go-related gene (hERG) potassium channel (human, UniProt Q12809)
Assay: primary screen, population patch clamp on CHO cells stably expressing hERG; higher = less effect of the substance
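Note: peak tail current of the secondary pulse compared with the same well before compound.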

Chain of human ether-à-go-go-related gene (hERG) potassium channel (Q12809 whole entry, looked up): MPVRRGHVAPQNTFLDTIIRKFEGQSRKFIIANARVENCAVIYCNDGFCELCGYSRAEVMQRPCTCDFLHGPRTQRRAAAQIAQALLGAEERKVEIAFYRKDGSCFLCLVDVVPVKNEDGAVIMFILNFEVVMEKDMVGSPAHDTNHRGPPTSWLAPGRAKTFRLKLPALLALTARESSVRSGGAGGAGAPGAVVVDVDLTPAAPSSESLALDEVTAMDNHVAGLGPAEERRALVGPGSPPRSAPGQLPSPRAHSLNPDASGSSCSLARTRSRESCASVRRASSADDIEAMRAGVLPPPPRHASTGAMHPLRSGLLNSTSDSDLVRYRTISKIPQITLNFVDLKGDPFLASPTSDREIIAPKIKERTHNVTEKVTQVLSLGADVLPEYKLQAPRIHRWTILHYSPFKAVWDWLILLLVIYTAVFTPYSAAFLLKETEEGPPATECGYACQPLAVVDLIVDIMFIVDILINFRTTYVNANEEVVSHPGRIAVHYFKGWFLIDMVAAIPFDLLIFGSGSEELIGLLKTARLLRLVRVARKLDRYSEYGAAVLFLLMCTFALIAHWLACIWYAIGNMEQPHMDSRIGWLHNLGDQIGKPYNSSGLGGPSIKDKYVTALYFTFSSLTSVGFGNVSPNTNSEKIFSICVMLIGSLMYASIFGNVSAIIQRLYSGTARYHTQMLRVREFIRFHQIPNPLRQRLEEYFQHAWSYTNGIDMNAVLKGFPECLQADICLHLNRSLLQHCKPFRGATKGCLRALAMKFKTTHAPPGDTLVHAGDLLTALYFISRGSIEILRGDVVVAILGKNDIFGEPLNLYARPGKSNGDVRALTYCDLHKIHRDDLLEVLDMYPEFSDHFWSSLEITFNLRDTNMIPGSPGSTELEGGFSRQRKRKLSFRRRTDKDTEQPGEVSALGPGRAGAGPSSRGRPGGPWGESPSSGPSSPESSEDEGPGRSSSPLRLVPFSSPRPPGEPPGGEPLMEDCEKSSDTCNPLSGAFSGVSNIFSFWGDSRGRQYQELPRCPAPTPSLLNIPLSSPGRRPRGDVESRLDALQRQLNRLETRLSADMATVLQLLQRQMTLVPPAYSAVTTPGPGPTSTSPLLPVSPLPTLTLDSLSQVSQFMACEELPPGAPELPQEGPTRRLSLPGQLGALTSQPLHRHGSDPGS

Row | Compound | hERG current change (%, negative = inhibition) at 10uM [%]
1 | Cc1ccc(S(=O)(=O)N(Cc2cccc(C(F)(F)F)c2)C(=O)N2CCN(C)CC2)cc1 | 10.3
2 | Oc1c(C(c2cccs2)N2CCN(c3cccc(Cl)c3)CC2)sc2ncnn12 (stereo not drawn) | -26.5
3 | CCOC(=O)N1CCN(C(=O)c2cc3c(s2)-c2ccc(Cl)cc2S(=O)(=O)C3)CC1 | -66.5
4 | O=C(C[n+]1ccc2ccccc2c1)c1cccc2ccccc12.[Br-] | -72.8
5 | COCCN(CC1CCCN(C2Cc3ccccc3C2)C1)C(=O)c1cccs1 (stereo not drawn) | -68.5
6 | CCN1CCN(CC(=O)NC2CCCCC2)C(=O)C1=O | 1.65
7 | Cl.O=C(/C=C/c1ccc(Br)o1)NCCCN1CCOCC1 | 7.91
8 | COc1ccc(Cn2c(SCc3ccc(C)cc3)nc3cc(OC)c(OC)cc3c2=N)cc1Cl | 14.6
9 | COCCNc1c([N+](=O)[O-])c(=O)n(-c2ccccc2)c2ccccc12 | -25.2
10 | CCn1nc(C)c(CNC(=O)CC2C(=O)NCCN2CC(C)C)c1C (stereo not drawn) | 11.7
11 | COc1ccc2c(CC(=O)OCC(=O)c3ccc(F)cc3)coc2c1 | 6.5
12 | Cc1coc2cc3oc(=O)c(CCC(=O)N4CCC(C(=O)O)(c5ccccc5)CC4)c(C)c3cc12 | 0.933
13 | CC(C)N1CC(C(=O)O)CC1=O (stereo not drawn) | 19
14 | Cc1ccc(CNc2cc(C(=O)O)ccc2C)s1 | 19.2
15 | COc1ccc(Nc2nc(C(=O)NCc3ccco3)cs2)cc1 | -14.4
16 | CC(C)(O)C#Cc1ccc(CN2CCCC(CNC(=O)c3ccco3)C2)cc1 (stereo not drawn) | -10.9
17 | O=C(N/C=N/O)C(c1ccccc1)c1ncc(C(F)(F)F)cc1Cl (stereo not drawn) | 3.35
18 | Nc1nnc(Cc2cccc(Br)c2)s1 | 3.51
19 | CCOC(=O)C1CCCN(CC(O)COc2ccccc2C(C)=O)C1.Cl (stereo not drawn) | -46.2
20 | CCOC(=O)Cn1c(=O)c2c(nc(N3CCCCC3)n2Cc2ccccc2)n(C)c1=O | -40.4
21 | O=C(C1=C[C@H](c2csc3ccccc23)C[C@H](OCc2ccc(CO)cc2)O1)N1CCCCCCC1 | -15.1

Row | Compound | hERG current change (%, negative = inhibition) at 10uM [%]
22 | CSc1ccccc1NC(=O)N1CCCC(C(=O)c2ccc3c(c2)OCO3)C1 (stereo not drawn) | -39.8
23 | O=C(Oc1c(Cl)cc(Cl)c2cccnc12)c1cccs1 | 1.95
24 | O=C1CC2(CCN(C(=O)c3ccc([N+](=O)[O-])cc3)CC2)Oc2ccccc21 | -87.9
25 | Oc1ccccc1-c1nc(NCC2CCCO2)c2ccccc2n1 (stereo not drawn) | 19
26 | CCCCN(CC)CCCNC(=O)c1cn(C)c2ccc(S(=O)(=O)N(C)C3CCCCC3)cc2c1=O | -73.2
27 | O=C(CN1C(=O)NC2(CCCC2)C1=O)OCCOc1cccc(Cl)c1 | -7.43
28 | CCOC(=O)C1=C(CC)OC(N)=C(C#N)C1c1ccsc1 (stereo not drawn) | 1.69
29 | CCOc1ccc(S(=O)(=O)NCCC(=O)OC(C)C(=O)N2CCc3ccccc32)cc1 (stereo not drawn) | -22.6
30 | O=C(NCc1ccccn1)c1ccc(Cl)c(S(=O)(=O)N2CCOCC2)c1 | -4.89
31 | CN(C)C(=C(C#N)C#N)N1CCN(c2ccc(Cl)c(Cl)c2)CC1 | -63.2
32 | CC(=O)c1ccc(OCC(O)CN2CCN(c3ccc(F)cc3)CC2)cc1.Cl (stereo not drawn) | -67.4
33 | Cc1ccc(Nc2nc(C(=O)NCc3ccco3)cs2)cc1 | -13.5
34 | COc1ccccc1C1C(C#N)=C(N)Oc2c1c(-c1ccccc1)nn2-c1ccccc1 (stereo not drawn) | 0.699
35 | COCCCN1CC(=O)N2C(c3cccc(OC)c3)c3[nH]c4ccccc4c3C[C@H]2C1=O (stereo partly drawn) | -14.3
36 | Cc1cc(C)n(CC(=O)NNC(=O)C2CC(=O)N(Cc3ccccc3Cl)C2)n1 (stereo not drawn) | 1.16
37 | Cc1nn(C)cc1[C@@H]1C[C@H]2CN(Cc3cccc(Cl)c3)C(=O)[C@]23CCCN13 | -36.8
38 | COC(=O)c1ccc(CNC(=O)/C=C/c2cc([N+](=O)[O-])ccc2OC(F)F)cc1 | 6.89
39 | CCOC(=O)c1c(C)n(C)c2ccc(OC(C)C(=O)OC)cc12 (stereo not drawn) | -10
40 | O=C(NCc1ccccc1CN1CCCCC1)c1ccc(Cl)cc1N1CCCC1=O | -30.4
41 | CCOC(=O)C(=O)Nc1ccc(OCc2ccccc2)cc1 | 20.2
42 | Cl.OCCNc1nc(Nc2cccc(O)c2)nc2ccccc12 | -23.8
